Results taken from the supplement of paper PMC10849652.
Targets with a hit are over-represented here; the source holds about 7,900 in all. About 0.6% of all pairs of compound and target were hits. Values without a mark were called inactive.

Key:
Assay in all cases: log2 fold change, soluble protein after heating vs DMSO (PISA); higher = thermal stabilisation; K562 cells, 10 uM, 30 min; active = over 0.2 and 3.5 SD of the protein, either way, in both replicates (recomputed)
erlotinib = compound: C#Cc1cccc(Nc2ncnc3cc(OCCOC)c(OCCOC)cc23)c1 [erlotinib]
Procedure, shortened: (§1)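 K562 cells at 2×10^6 cells/mL were given 10 μM compound for 30 min. Aliquots then went through 3 min of heating across 48°C-58°C, were pooled, and were extracted in PBS with 0.5% NP-40 at 4°C, and the supernatant after 21,000xg for 90 min was quantified by TMTpro 16plex LC-MS/MS with channel sums equalised. Thermal stability relative to control samples, from duplicates, is given as log2 fold change.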

[1] = compound: C/C(=N\NC(=O)C1=CC(=CC=C1)S(=O)(=O)N2CCOCC2)/C3=C(C=CC(=C3)Cl)O
Procedure, shortened: as §1

[2] = compound: C1=CC(=C(C=C1Cl)C2=NC3=NC=CN=C3C(=N2)NC4=CC=NC=C4)F
Procedure, shortened: as §1

[3] = compound: C1=CC(=CC=C1C2=NC3=C(N2)C=C(C=C3)C(=O)N)OC4=CC=C(C=C4)Cl
Procedure, shortened: as §1

[4] = compound: C1=CC2=C(C=CC(=C2)/C=C\3/C(=O)NC(=NCC4=CC=CS4)S3)N=C1
Procedure, shortened: as §1

[5] = compound: C1=CC2=NC=CN=C2C=C1/C=C/3\C(=O)NC(=O)S3
Procedure, shortened: as §1

[6] = compound: C1=CC=C(C=C1)C2=NC(=C(N2)C3=CC=NC=C3)C4=CC(=C(C=C4)Cl)O
Procedure, shortened: as §1

[7] = compound: C1=CC=C2C(=C1)C3=NNC4=CC=CC(=C43)C2=O
Procedure, shortened: as §1

[8] = compound: C1CCN(C1)C(=O)NC2=CC=CC(=C2)NC3=NC=C(C(=N3)NCCC4=CN=CN4)Br
Procedure, shortened: as §1

[9] = compound: C1CN(CCC1(CC2=CC=C(C=C2)Cl)N)C3=NC=NC4=C3C=CN4
Procedure, shortened: as §1

IRAK-1-4 Inhibitor I = compound: C1COCCN1CCN2C3=CC=CC=C3N=C2NC(=O)C4=CC(=CC=C4)[N+](=O)[O-] [IRAK-1-4 Inhibitor I]
Procedure, shortened: as §1

ibrutinib = compound: C=CC(=O)N1CCC[C@@H](n2nc(-c3ccc(Oc4ccccc4)cc3)c3c(N)ncnc32)C1 [ibrutinib]
Procedure, shortened: as §1

[10] = compound: CC(=O)c1cnc2ccc(-c3cc(Cl)c(O)c(Cl)c3)nc2c1N[C@H]1CC[C@H](CN(C)C)CC1
Procedure, shortened: as §1

ralimetinib = compound: CC(C)(C)Cn1c(N)nc2ccc(-c3[nH]c(C(C)(C)C)nc3-c3ccc(F)cc3)nc21 [ralimetinib]
Procedure, shortened: as §1

[11] = compound: CC(C)(O)CC(=O)NCCn1ccc2ncnc(Nc3ccc(Oc4cccc(C(F)(F)F)c4)c(Cl)c3)c21
Procedure, shortened: as §1

[12] = compound: CC(C)C1=C2N=C(C=C(N2N=C1)NCC3=CC=CC=C3)NCCCCCCN
Procedure, shortened: as §1

[13] = compound: CC(C)C[C@@H](C=O)NC(=O)[C@H](CC(C)C)NC(=O)[C@H](CC(C)C)NC(=O)OCc1ccccc1
Procedure, shortened: as §1

pinometostat = compound: CC(C)N(C[C@H]1O[C@@H](n2cnc3c(N)ncnc32)[C@H](O)[C@@H]1O)[C@H]1C[C@@H](CCc2nc3cc(C(C)(C)C)ccc3[nH]2)C1 [pinometostat]
Procedure, shortened: as §1

[14] = compound: CC1=C(C(CC(=O)N1)C2=CC=C(C=C2)C(F)(F)F)C(=O)NC3=C(C=C4C(=C3)C=NN4)F
Procedure, shortened: as §1

[15] = compound: CC1=C(C2=C(C=C1)C(=O)C3=CC=CC=C3N2CCCN)C
Procedure, shortened: as §1

Chain of UniProt Q53FT3 (Q53FT3 whole entry, looked up): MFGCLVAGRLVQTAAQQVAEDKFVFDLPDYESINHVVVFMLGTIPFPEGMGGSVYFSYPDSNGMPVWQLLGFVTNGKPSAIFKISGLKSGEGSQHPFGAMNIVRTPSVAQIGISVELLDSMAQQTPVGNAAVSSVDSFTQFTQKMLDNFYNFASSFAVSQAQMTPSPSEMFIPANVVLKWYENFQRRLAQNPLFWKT
Chain of UniProt Q9BYC5 (Q9BYC5 whole entry, looked up): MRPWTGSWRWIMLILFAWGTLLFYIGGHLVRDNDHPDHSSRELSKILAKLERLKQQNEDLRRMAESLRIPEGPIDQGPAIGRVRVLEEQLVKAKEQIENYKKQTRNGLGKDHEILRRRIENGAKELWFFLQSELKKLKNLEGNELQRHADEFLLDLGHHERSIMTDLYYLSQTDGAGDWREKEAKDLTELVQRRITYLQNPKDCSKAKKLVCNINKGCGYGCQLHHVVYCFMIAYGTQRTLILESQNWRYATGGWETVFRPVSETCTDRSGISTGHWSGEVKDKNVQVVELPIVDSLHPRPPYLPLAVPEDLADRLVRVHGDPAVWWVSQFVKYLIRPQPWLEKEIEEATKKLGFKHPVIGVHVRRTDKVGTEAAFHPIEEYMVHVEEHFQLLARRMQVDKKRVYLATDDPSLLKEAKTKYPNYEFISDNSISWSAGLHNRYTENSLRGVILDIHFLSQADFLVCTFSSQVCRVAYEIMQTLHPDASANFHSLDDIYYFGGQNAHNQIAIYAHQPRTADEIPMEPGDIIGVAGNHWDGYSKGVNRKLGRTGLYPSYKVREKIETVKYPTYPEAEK
Chain of UniProt Q92947 (Q92947 whole entry, looked up): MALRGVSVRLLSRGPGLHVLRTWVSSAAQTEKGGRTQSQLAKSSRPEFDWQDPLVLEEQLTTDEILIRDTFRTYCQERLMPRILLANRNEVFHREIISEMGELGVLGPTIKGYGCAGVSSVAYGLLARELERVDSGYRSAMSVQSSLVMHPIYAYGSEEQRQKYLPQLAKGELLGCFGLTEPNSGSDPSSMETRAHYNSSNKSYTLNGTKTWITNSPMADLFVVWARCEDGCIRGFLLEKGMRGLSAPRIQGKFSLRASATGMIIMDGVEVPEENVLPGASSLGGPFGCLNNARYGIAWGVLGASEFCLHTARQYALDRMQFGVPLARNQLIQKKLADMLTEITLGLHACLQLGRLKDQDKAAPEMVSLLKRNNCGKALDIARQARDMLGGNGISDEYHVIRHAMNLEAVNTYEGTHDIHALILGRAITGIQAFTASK
Chain of UniProt Q92769 (Q92769 whole entry, looked up): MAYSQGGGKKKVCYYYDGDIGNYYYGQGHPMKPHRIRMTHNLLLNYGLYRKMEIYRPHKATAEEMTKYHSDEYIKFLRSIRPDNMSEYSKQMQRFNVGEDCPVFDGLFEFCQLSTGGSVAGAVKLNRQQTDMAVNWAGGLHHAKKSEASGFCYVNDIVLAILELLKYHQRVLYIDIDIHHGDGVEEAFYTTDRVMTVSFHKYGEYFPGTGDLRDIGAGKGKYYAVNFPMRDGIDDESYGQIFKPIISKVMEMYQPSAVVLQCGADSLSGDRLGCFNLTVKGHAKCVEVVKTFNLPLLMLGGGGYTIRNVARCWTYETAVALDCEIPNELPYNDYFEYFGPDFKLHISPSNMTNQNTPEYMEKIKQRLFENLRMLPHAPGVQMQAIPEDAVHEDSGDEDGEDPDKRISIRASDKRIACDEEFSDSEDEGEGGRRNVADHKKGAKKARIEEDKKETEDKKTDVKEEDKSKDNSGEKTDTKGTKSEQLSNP
Chain of UniProt Q9NP66 (Q9NP66 whole entry, looked up): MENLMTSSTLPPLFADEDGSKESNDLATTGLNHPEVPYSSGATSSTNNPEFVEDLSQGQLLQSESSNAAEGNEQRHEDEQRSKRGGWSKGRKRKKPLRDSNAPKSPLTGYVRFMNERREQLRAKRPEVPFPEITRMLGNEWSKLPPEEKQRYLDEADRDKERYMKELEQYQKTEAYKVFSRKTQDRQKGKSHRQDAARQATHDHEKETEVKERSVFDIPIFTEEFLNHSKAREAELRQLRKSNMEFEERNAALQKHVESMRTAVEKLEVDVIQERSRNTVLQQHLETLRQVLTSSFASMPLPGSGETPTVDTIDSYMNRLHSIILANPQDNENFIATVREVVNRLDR
Chain of UniProt P51570 (P51570 whole entry, looked up): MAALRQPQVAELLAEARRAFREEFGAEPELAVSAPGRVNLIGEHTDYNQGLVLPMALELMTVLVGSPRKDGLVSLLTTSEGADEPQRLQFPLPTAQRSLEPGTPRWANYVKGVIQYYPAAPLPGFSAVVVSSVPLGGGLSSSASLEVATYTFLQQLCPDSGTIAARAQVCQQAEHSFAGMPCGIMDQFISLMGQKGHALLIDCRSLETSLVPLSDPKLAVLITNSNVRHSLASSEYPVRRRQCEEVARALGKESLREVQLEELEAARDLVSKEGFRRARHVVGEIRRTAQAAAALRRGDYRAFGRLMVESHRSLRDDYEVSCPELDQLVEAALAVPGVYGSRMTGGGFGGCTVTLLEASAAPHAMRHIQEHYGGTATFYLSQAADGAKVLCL
Chain of UniProt P00367 (P00367 whole entry, looked up): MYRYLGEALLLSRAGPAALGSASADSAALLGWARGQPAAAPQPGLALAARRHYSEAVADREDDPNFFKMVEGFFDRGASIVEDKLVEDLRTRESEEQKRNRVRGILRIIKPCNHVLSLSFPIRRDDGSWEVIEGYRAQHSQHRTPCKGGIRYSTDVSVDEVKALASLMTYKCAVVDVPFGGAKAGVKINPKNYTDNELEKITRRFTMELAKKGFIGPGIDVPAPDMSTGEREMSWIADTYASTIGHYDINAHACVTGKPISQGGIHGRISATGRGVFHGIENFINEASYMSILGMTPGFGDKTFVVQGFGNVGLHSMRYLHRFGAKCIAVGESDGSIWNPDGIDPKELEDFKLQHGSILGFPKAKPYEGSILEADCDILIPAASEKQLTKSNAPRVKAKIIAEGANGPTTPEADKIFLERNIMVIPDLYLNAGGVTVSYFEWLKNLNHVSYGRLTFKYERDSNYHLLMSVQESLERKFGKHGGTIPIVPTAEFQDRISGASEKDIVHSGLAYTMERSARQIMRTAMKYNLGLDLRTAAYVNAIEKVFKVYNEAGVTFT
Chain of UniProt Q53GQ0 (Q53GQ0 whole entry, looked up): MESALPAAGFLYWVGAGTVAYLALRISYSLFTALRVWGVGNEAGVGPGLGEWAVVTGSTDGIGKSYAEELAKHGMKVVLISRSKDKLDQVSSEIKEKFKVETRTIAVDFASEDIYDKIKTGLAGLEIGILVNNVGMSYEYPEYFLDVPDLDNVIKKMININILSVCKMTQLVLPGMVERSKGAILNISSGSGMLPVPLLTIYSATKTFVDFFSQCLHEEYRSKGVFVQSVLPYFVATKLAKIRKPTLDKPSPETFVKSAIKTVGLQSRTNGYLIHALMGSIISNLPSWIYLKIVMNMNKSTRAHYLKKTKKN
Chain of UniProt Q9UJY4 (Q9UJY4 whole entry, looked up): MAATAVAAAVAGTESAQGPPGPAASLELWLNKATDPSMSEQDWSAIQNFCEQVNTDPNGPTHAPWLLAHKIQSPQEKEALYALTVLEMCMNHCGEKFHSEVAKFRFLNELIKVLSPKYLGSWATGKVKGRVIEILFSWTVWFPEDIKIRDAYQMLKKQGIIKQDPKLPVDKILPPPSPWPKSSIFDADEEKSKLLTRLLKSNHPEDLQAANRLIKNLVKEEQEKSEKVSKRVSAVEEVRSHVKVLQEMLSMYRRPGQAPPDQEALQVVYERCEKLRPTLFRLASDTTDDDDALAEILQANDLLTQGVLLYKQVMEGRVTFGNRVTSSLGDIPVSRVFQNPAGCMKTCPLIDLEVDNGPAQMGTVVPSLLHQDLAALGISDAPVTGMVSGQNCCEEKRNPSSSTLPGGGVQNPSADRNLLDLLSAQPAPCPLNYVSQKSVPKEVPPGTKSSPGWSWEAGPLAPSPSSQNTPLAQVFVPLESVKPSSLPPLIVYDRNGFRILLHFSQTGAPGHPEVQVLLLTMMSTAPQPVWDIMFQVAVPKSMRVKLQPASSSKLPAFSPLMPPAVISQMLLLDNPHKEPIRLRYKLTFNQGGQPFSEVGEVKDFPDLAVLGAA
Chain of UniProt P07686 (P07686 whole entry, looked up): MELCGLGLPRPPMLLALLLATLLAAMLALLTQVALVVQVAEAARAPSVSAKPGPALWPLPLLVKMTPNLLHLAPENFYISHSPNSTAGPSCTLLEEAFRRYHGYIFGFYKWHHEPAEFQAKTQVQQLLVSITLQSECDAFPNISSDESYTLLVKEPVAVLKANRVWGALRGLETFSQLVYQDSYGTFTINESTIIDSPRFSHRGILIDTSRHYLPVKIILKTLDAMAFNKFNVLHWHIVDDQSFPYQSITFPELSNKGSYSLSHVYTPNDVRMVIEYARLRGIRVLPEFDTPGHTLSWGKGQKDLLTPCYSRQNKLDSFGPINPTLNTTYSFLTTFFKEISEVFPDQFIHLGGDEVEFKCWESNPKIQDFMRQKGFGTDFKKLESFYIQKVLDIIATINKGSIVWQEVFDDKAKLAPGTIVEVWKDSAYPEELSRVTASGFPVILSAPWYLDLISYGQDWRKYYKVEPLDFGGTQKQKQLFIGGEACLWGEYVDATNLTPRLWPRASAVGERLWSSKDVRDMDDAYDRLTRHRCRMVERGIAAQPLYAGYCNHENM
Chain of UniProt P49840 (P49840 whole entry, looked up): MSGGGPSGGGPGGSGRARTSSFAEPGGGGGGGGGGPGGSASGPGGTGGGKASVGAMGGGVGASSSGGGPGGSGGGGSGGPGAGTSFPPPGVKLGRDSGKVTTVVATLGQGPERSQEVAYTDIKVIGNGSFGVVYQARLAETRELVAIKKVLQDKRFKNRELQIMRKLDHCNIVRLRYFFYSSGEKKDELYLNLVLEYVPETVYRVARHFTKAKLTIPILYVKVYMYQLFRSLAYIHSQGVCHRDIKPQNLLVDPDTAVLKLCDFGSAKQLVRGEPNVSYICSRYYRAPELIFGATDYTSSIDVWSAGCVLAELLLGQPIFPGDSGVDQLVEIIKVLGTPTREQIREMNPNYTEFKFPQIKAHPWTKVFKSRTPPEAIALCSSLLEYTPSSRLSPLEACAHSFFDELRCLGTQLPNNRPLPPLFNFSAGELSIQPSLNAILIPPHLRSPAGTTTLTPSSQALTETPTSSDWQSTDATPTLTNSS

| Target | log2 fold change (erlotinib) | log2 fold change [1] | log2 fold change [2] | log2 fold change [3] | log2 fold change [4] | log2 fold change [5] | log2 fold change [6] | log2 fold change [7] | log2 fold change [8] | log2 fold change [9] | log2 fold change (IRAK-1-4 Inhibitor I) | log2 fold change (ibrutinib) | log2 fold change [10] | log2 fold change (ralimetinib) | log2 fold change [11] | log2 fold change [12] | log2 fold change [13] | log2 fold change (pinometostat) | log2 fold change [14] | log2 fold change [15] |
| --- | --- | --- | --- | --- | --- | --- | --- | --- | --- | --- | --- | --- | --- | --- | --- | --- | --- | --- | --- | --- |
| GGA2 (UniProt Q9UJY4) | 0.036 | -0.041 | -0.151 | 0.003 | 0.063 | 0.033 | -0.053 | -0.013 | 0.025 | -0.016 | 0.007 | -0.05 | -0.006 | -0.153 | -0.048 | -0.169 | 0.068 | -0.038 | -0.04 | 0.032 |
| GLUD1 (UniProt P00367) | 0.068 | -0.009 | 0.051 | 0.026 | 0.039 | -0.018 | -0.033 | 0 | 0.05 | -0.027 | 0.02 | 0.04 | 0.068 | 0.023 | -0.038 | -0.049 | 0.012 | 0.023 | -0.076 | 0.125 |
| HMG20A (UniProt Q9NP66) | -0.005 | 0.125 | -0.09 | 0.017 | -0.281 | -0.009 | 0.429 (active) | 0.001 | -0.013 | 0.006 | -0.05 | 0.043 | -0.015 | 0.275 | 0.062 | 0.043 | -0.405 | 0.026 | -0.008 | 0.007 |
| GALK1 isoform 2 (UniProt P51570) | 0.002 | 0.082 | 0.158 | -0.023 | -0.08 | 0.016 | 0.07 | 0.055 | -0.094 | 0.076 | 0.046 | 0.024 | 0.018 | 0.081 | -0.081 | -0.004 | -0.121 | 0.041 | 0.023 | -0.018 |
| HRC (UniProt P23327) | 0.012 | -0.056 | 0.042 | -0.018 | 0.005 | 0.023 | -0.021 | -0.087 | 0.041 | 0.045 | 0.002 | 0.003 | 0.041 | -0.039 | 0.132 | 0.074 | 0.011 | 0.019 | 0.011 | -0.033 |
| HDAC2 (UniProt Q92769) | 0.757 (active) | 0.013 | -0.02 | -0.012 | 0.006 | 0.002 | -0.011 | -0.011 | -0.025 | 0.023 | 0 | -0.015 | -0.046 | -0.004 | 0.01 | 0.007 | -0.04 | -0.01 | -0.006 | 0 |
| HSD17B12 (UniProt Q53GQ0) | 0.004 | 0.067 | 0.02 | 0.346 (active) | 0.025 | -0.012 | 0.027 | 0.064 | -0.028 | 0.124 | -0.01 | 0.038 | -0.127 | -0.037 | 0.289 (active) | 0.22 | -0.062 | -0.064 | 0.015 | 0.031 |
| GCDH (UniProt Q92947) | 0.016 | -0.078 | 0.045 | -0.273 (active) | 0.081 | -0.011 | 0.082 | 0.048 | -0.011 | 0.039 | 0.018 | 0.025 | -0.092 | 0.007 | -0.09 | 0.05 | 0.003 | -0.053 | -0.012 | 0.055 |
| FBXO3 (UniProt Q9UK99) | 0.01 | 0.044 | 0.141 | -0.018 | -0.038 | 0.062 | 0.112 | -0.003 | -0.029 | 0.002 | 0.038 | -0.003 | -0.008 | 0.171 | 0.021 | -0.014 | 0.031 | 0 | 0.014 | -0.047 |
| HNRNPH1 (UniProt P31943) | 0.043 | 0.102 | -0.04 | 0.004 | -0.035 | -0.012 | -0.016 | 0.007 | -0.1 | -0.023 | -0.032 | 0.048 | -0.176 | -0.018 | 0 | -0.427 (active) | 0.131 | 0.031 | 0.011 | -0.045 |
| HIST2H3A (UniProt Q71DI3) | 0.113 | -0.114 | -0.305 | -0.028 | 0.011 | 0.221 | 0.047 | -0.004 | 0.287 | -0.378 | -0.269 | 0.081 | -0.012 | 0.292 | -0.021 | -0.225 | 0.18 | 0.29 | 0.002 | 0.727 |
| FUT8 (UniProt Q9BYC5) | -0.036 | 0.019 | -0.07 | -0.12 | -0.145 | -0.055 | -0.004 | -0.038 | 0.045 | -0.038 | -0.02 | 0.064 | -0.098 | -0.087 | 0.019 | -0.133 | 0.053 | 0.065 | 0.105 | 0.077 |
| GSK3A (UniProt P49840) | -0.02 | 0.015 | 0.01 | 0.045 | -0.001 | -0.001 | 0.18 | 0.147 | 0.131 | 0.019 | 0.099 | 0.011 | 0.303 (active) | -0.061 | -0.107 | 0.011 | -0.022 | -0.031 | 0.011 | 0.022 |
| GSTM4 (UniProt Q03013) | 0.084 | -0.029 | 0.217 | -0.002 | -0.038 | 0.268 | -0.031 | -0.128 | 0.018 | 0.062 | 0.091 | -0.028 | -0.083 | -0.035 | -0.103 | 0.029 | -0.008 | -0.05 | -0.036 | 0.115 |
| HIKESHI (UniProt Q53FT3) | 0.004 | 0.1 | 0.017 | 0.003 | 0.073 | 0.02 | -0.002 | -0.03 | -0.056 | 0.009 | 0.013 | -0.041 | 0.023 | -0.305 (active) | -0.045 | -0.007 | -0.194 | 0.062 | -0.043 | 0.061 |
| HEXB (UniProt P07686) | -0.004 | 0.002 | 0.01 | 0.003 | -0.002 | 0.017 | 0.017 | -0.01 | 0.008 | 0.026 | 0.06 | 0.004 | 0.003 | -0.068 | -0.004 | -0.14 | 0.003 | -0.025 | -0.015 | -0.03 |
